# Test results: PubChem BioAssay (EPA / NIEHS)
# Activity calls are given as the source filed them. How the source made its calls: active means hit-call score of the fitted dose curve at least 0.9, where 1 is the maximum; inactive means score below 0.9.
# What was measured:
# [1] = ATG_CRE_CIS: Attagene CIS-FACTORIAL HepG2 Assay for human cAMP Responsive Element (CRE) binding protein 3 (AID 2282926); conditions: HepG2 CRE cis-reporter, Attagene multiplexed mRNA; actives raise or lower the signal
# Outline: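 Endogenous CRE-binding activity in HepG2 is reported through a cis-regulated transfected reporter. Following a day of exposure, mRNA levels are determined by reverse transcription PCR and fluorescent fragment analysis; fits run in both directions versus DMSO.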
# [2] = target: CCAAT/enhancer-binding protein beta (Homo sapiens) (UniProt P17676); assay: ATG_C_EBP_CIS: Attagene CIS-FACTORIAL HepG2 Assay for human CCAAT/Enhancer Binding Protein (C/EBP) beta (AID 2282927); conditions: HepG2 Attagene cis-factorial transcription factor reporter; actives raise or lower the signal
# Outline: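 HepG2, transient MRTU transfection, 24 h treatment. RT-PCR plus CE fluorescence; DMSO negative control, bidirectional fit.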
# [3] = ATG_CMV_CIS: Attagene CIS-FACTORIAL HepG2 Assay for human CMV (Internal Marker) (AID 2282928); conditions: HepG2 CMV promoter reporter, transcription factor profiling; actives raise or lower the signal;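 further: endpoint acts as a background internal control marker rather than a target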
# Outline: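 CMV internal-marker background readout in transiently transfected HepG2 cells bearing cis-regulated reporter units. Reporter mRNA is measured 24 h after dosing by RT-PCR and capillary electrophoresis, with bidirectional fitting against DMSO.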
# [4] = ATG_DR4_LXR_CIS: Attagene CIS-FACTORIAL HepG2 Assay for human Liver X Receptor (LXR), DR4 submotif (AID 2282929); conditions: HepG2 Attagene DR4 cis-reporter, mRNA transcription; actives raise or lower the signal
# Outline: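 After transient transfection with multiplexed cis-promoter reporter units, HepG2 cells received test chemicals for 24 h. Reporter mRNA induction, detected by fluorescence after RT-PCR and capillary electrophoresis, was scored relative to DMSO.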
# [5] = target: Aryl hydrocarbon receptor (Homo sapiens) (UniProt P35869); assay: ATG_Ahr_CIS: Attagene CIS-FACTORIAL HepG2 Assay for human Aryl Hydrocarbon Receptor (Ahr) (AID 2282930); conditions: HepG2 AhR cis-factorial reporter transcription; actives raise or lower the signal
# Outline: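 Endogenous factor activity is tracked through cis-promoter reporter units transfected into HepG2 cells. Transcript levels at 24 h are read by fluorescent RT-PCR and capillary electrophoresis, with activity in either direction scored relative to DMSO.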
# [6] = ATG_AP_1_CIS: Attagene CIS-FACTORIAL HepG2 Assay for human Activator Protein 1 (AP-1) (AID 2282931); conditions: HepG2 Attagene cis-factorial AP-1 reporter mRNA; actives raise or lower the signal
# Outline: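 After 24 h incubation with test chemical, RNA from transfected HepG2 cells was reverse-transcribed, amplified, fluorescently labelled and digested before capillary electrophoresis. Reporters were driven by cis-regulatory promoters; activity fitted bidirectionally versus DMSO.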
# [7] = ATG_AP_2_CIS: Attagene CIS-FACTORIAL HepG2 Assay for human Activator Protein 2 (AP-2) (AID 2282932); conditions: HepG2 AP-2 cis-reporter, Attagene transcription factor profiling; actives raise or lower the signal
# Outline: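 HepG2 cells transiently transfected with cis-element reporter units and exposed for 24 h. Reporter mRNA measured by RT-PCR, FAM labelling, HpaI digestion and capillary electrophoresis. Changes in either direction fitted relative to DMSO.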
# [8] = ATG_BRE_CIS: Attagene CIS-FACTORIAL HepG2 Assay for human Bone Morphogenetic Protein (BMP) Response Element (BRE) (AID 2282933); conditions: HepG2 BMP response element reporter, Attagene transcription factor profiling; actives raise or lower the signal
# Outline: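 Endogenous transcription factor activity at a BMP response element was monitored in transfected HepG2 cells 24 h after dosing. Fluorescent RT-PCR products were resolved by capillary electrophoresis, and activity was fitted in both directions versus DMSO.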
# [9] = target: Retinoic acid receptor alpha (Homo sapiens) (UniProt P10276); assay: ATG_DR5_RAR_CIS: Attagene CIS-FACTORIAL HepG2 Assay for human Retinoic Acid Receptor Alpha (RARE), DR5 submotif (AID 2282934); conditions: HepG2 Attagene cis-factorial RARE DR5 reporter, mRNA; actives raise or lower the signal;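 on AC50: reporter responds to endogenous RAR alpha beta and gamma in HepG2 not RARA alone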
# Outline: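 After 24 h of chemical exposure, transiently transfected HepG2 cells were lysed for total RNA; the DR5-regulated reporter transcript was quantified via RT-PCR and capillary electrophoresis, with activity fitted bidirectionally against DMSO.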
# [10] = target: Transcription factor E2F1 (Homo sapiens) (UniProt Q01094); assay: ATG_E2F_CIS: Attagene CIS-FACTORIAL HepG2 Assay for human E2F Transcription Factor 1 (AID 2282935); conditions: HepG2 Attagene cis-reporter, E2F reporter RNA transcripts; actives raise or lower the signal
# Outline: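 Endogenous E2F1 activity read through cis-promoter reporter units transfected into HepG2. After 24 h compound treatment, reporter mRNA measured by RT-PCR, HpaI digestion and capillary electrophoresis. Bidirectional fit versus DMSO.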
# [11] = ATG_E_Box_CIS: Attagene CIS-FACTORIAL HepG2 Assay for human Enhancer Box (E-box) (AID 2282936); conditions: HepG2 E-box cis-reporter transcription, actives raise or lower the signal
# Outline: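 HepG2 cells transiently transfected with multiplexed cis-element reporter units, dosed 24 h; reporter mRNA quantified by RT-PCR, 6-FAM labelling, HpaI digestion and capillary electrophoresis. E-box (USF1) signal fitted bidirectionally vs DMSO.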
# [12] = ATG_M_61_CIS: Attagene CIS-FACTORIAL HepG2 Assay for M61 Transcription Factor (Internal Marker) (AID 2282937); conditions: HepG2 Attagene CIS-FACTORIAL M61 internal marker reporter; actives raise or lower the signal
# Outline: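 Using transiently transfected HepG2 liver cells, reporter transcript levels were assessed 24 h post-dosing by RT-PCR and capillary electrophoresis. Changes in either direction were fitted relative to DMSO controls.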
# [13] = ATG_EGR_CIS: Attagene CIS-FACTORIAL HepG2 Assay for human Early Growth Response 1 (EGR1) (AID 2282938); conditions: HepG2 Attagene CIS-FACTORIAL EGR reporter mRNA; actives raise or lower the signal
# Outline: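 Fluorescent capillary-electrophoresis signal of reporter cDNA fragments serves as read-out. HepG2 cells bear transiently transfected cis-promoter reporter units and are exposed 24 h; gain- or loss-of-signal is fitted against DMSO.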
# [14] = ATG_M_19_CIS: Attagene CIS-FACTORIAL HepG2 Assay for M19 Transcription Factor (Internal Marker) (AID 2282939); conditions: HepG2 Attagene CIS-FACTORIAL M19 internal marker reporter; actives raise or lower the signal
# Outline: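 Background-control endpoint from a multiplexed HepG2 reporter panel. Cells carrying cis-regulated reporter constructs are treated 24 h, then reporter transcripts are amplified, fluorescently labelled and sized by capillary electrophoresis. DMSO defines baseline.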
# [15] = ATG_ERE_CIS: Attagene CIS-FACTORIAL HepG2 Assay for Estrogen Response Element (ERE) (AID 2282940); conditions: HepG2 ERE cis-reporter, Attagene RNA transcript; actives raise or lower the signal
# Outline: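 Cells used were human hepatoma HepG2, transfected with multiple reporter transcription units under cis-regulatory promoters. Reporter mRNA, read 24 h post-dosing via fluorescent RT-PCR products on capillary electrophoresis, was fitted bidirectionally relative to DMSO.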
# [16] = ATG_Ets_CIS: Attagene CIS-FACTORIAL HepG2 Assay for human Erythroblast Transformation Specific (ETS) (AID 2282941); conditions: HepG2 ETS cis-reporter transcription, actives raise or lower the signal
# Outline: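 HepG2 cells transfected with multiple cis-regulated reporter units measuring endogenous ETS-driven transcription, 24 h after dosing. Reporter mRNA quantified by RT-PCR with capillary electrophoresis; bidirectional fit relative to DMSO.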
# [17] = target: Hepatocyte nuclear factor 3-beta (Homo sapiens) (UniProt Q9Y261); assay: ATG_FoxA2_CIS: Attagene CIS-FACTORIAL HepG2 Assay for human Forkhead box A2 (FOXA2) (AID 2282942); conditions: HepG2 cis-reporter transcription factor activity, 24 h; actives raise or lower the signal
# Outline: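 Fluorescence signal of reporter cDNA fragments, separated by capillary electrophoresis, reflects endogenous transcription factor activity in transfected HepG2 after 24 h. Both increases and decreases fitted against DMSO.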
# [18] = ATG_FoxO_CIS: Attagene CIS-FACTORIAL HepG2 Assay for human Forkhead box O (FoxO) (AID 2282943); conditions: HepG2 Attagene cis-reporter, FoxO element, mRNA; actives raise or lower the signal
# Outline: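 Transfected HepG2 reporter cells exposed to test chemical for 24 h; reporter RNA measured by reverse transcription, PCR and fluorescent capillary electrophoresis; curves fitted for increases and decreases against DMSO.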
# [19] = ATG_GATA_CIS: Attagene CIS-FACTORIAL HepG2 Assay for human GATA Binding Protein (AID 2282944); conditions: HepG2 GATA cis-element reporter, Attagene multiplex mRNA; actives raise or lower the signal
# Outline: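 Endogenous transcription factor activity was captured through cis-promoter-driven reporters in transfected HepG2 cells. After 24 h exposure, reporter transcripts were quantified by RT-PCR with fluorescent capillary electrophoresis, and responses fitted both directions against DMSO.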
# Sequence of Transcription factor E2F1 (Homo sapiens) (Q01094 whole entry, looked up): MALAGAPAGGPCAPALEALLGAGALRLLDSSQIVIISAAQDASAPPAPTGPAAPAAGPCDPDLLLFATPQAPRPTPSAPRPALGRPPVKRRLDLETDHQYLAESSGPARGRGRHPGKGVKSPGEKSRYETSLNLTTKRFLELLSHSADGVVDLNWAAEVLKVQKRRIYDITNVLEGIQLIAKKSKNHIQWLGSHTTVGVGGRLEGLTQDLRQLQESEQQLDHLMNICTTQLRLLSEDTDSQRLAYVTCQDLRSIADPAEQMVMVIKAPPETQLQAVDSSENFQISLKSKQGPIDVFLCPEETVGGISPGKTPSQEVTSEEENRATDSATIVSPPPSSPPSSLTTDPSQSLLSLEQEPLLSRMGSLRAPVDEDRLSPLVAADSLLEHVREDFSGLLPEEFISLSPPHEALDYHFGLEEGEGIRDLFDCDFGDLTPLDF
# Sequence of Aryl hydrocarbon receptor (Homo sapiens) (P35869 whole entry, looked up): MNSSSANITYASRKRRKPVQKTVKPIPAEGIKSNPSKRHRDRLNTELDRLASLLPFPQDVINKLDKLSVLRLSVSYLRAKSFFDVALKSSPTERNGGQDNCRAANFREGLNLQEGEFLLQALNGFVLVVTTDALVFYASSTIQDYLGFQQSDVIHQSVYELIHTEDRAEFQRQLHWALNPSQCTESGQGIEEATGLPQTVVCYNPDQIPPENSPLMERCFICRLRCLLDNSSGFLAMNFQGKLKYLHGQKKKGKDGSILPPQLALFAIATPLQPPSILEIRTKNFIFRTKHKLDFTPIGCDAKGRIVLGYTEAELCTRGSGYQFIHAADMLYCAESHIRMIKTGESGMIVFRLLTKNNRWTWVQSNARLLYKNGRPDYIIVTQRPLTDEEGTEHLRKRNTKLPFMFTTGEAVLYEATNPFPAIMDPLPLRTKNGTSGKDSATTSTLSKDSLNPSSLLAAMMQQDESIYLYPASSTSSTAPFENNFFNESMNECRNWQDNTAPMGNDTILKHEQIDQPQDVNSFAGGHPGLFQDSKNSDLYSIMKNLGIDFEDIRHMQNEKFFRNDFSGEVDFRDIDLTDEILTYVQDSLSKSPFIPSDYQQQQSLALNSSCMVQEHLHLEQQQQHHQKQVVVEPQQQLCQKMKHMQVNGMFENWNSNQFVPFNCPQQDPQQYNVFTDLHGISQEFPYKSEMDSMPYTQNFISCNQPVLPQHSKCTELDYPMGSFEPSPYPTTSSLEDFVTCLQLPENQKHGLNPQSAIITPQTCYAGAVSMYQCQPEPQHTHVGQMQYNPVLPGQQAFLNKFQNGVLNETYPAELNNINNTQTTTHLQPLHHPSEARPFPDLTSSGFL
# Sequence of Retinoic acid receptor alpha (Homo sapiens) (P10276 whole entry, looked up): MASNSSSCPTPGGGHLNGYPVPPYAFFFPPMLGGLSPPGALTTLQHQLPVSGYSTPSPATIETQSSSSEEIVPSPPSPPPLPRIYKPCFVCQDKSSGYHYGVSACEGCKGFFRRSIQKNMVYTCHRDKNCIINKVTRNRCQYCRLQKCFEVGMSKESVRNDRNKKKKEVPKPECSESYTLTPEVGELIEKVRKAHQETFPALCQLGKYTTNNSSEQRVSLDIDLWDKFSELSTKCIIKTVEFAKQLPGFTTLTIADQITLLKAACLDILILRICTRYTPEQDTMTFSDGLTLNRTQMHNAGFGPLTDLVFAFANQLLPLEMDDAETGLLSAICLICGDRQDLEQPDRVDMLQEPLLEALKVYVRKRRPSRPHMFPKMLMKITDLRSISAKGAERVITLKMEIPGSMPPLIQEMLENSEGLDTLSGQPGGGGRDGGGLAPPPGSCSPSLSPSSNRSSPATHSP
# Sequence of Hepatocyte nuclear factor 3-beta (Homo sapiens) (Q9Y261 whole entry, looked up, the tested form may be a part): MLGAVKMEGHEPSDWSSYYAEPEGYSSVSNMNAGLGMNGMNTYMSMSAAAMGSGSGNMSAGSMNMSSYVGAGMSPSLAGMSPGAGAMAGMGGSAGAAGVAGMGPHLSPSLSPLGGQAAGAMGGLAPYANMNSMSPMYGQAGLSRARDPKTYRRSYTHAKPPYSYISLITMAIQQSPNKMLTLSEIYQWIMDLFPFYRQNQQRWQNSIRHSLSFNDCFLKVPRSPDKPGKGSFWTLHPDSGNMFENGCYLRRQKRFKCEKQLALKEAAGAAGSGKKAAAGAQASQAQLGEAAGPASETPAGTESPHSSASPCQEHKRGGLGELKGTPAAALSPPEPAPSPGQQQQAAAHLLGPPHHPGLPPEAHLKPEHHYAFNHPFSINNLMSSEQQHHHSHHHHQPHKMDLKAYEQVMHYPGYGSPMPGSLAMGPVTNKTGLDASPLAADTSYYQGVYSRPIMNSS
# Sequence of CCAAT/enhancer-binding protein beta (Homo sapiens) (P17676 whole entry, looked up): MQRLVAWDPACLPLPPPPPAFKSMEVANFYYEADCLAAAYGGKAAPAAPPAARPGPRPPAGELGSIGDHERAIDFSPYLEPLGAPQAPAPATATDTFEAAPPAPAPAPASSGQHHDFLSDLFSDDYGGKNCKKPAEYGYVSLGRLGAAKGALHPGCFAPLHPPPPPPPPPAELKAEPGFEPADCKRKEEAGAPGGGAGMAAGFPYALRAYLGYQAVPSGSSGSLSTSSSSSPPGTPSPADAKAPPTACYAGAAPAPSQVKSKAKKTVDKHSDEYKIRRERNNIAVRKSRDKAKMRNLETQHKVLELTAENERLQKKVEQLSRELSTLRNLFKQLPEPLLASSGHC
compound,measurement,setting,value
CC(C)Oc1cc(-n2nc(C(C)(C)C)oc2=O)c(Cl)cc1Cl,outcome,[1],inactive
same,outcome,[2],inactive
same,AC50,[3],6.05 µM (active)
same,outcome,[4],inactive
same,outcome,[5],inactive
same,AC50,[6],21.8 µM (active)
same,outcome,[7],inactive
same,AC50,[8],50 µM (active)
same,AC50,[9],0.86 µM (active)
same,outcome,[10],inactive
same,outcome,[11],inactive
same,outcome,[12],inactive
same,outcome,[13],inactive
same,outcome,[14],inactive
same,AC50,[15],12.8 µM (active)
same,outcome,[16],inactive
same,outcome,[17],inactive
same,outcome,[18],inactive
same,outcome,[19],inactive
COC(=O)C(C)Oc1ccc(Oc2ccc(Cl)cc2Cl)cc1 (configuration not stated),outcome,[1],inactive
same,outcome,[3],inactive
same,outcome,[4],inactive
same,outcome,[5],inactive
same,outcome,[6],inactive
same,outcome,[7],inactive
same,outcome,[8],inactive
same,outcome,[9],inactive
same,outcome,[10],inactive
same,outcome,[11],inactive
same,outcome,[12],inactive
same,outcome,[13],inactive
same,outcome,[14],inactive
same,outcome,[16],inactive
same,outcome,[17],inactive
same,outcome,[18],inactive
same,outcome,[19],inactive
CCON=C(CC)C1=C(O)CC(c2c(C)cc(C)cc2C)CC1=O (configuration not stated),outcome,[1],inactive
same,outcome,[3],inactive
same,outcome,[4],inactive
same,outcome,[5],inactive
same,outcome,[6],inactive
same,outcome,[7],inactive
same,outcome,[8],inactive
same,outcome,[9],inactive
same,outcome,[10],inactive
same,outcome,[11],inactive
same,outcome,[12],inactive
same,outcome,[13],inactive
same,outcome,[14],inactive
same,outcome,[15],inactive
same,outcome,[16],inactive
same,outcome,[17],inactive
same,outcome,[18],inactive
same,outcome,[19],inactive
COP(N)(=O)SC (configuration not stated),outcome,[1],inactive
same,outcome,[3],inactive
same,outcome,[4],inactive
same,outcome,[5],inactive
same,outcome,[6],inactive
same,outcome,[7],inactive
same,outcome,[8],inactive
same,outcome,[9],inactive
same,outcome,[10],inactive
same,outcome,[11],inactive
same,outcome,[12],inactive
same,outcome,[13],inactive
same,outcome,[14],inactive
same,outcome,[15],inactive
same,outcome,[16],inactive
same,outcome,[17],inactive
same,outcome,[18],inactive
same,outcome,[19],inactive
